# Key:
# Experiment in all cases: DAPPL (digital affinity profiling via proximity ligation, sequencing); 10 mM Tris-HCl pH 7.5, 50 mM NaCl, 1 mM DTT, 4% glycerol, room temperature, 30 min; GST-TFs on glutathione beads, 16-mer random dsDNA library, 0.1% formaldehyde crosslink after washing; high values mean tight binding
# FLI1 = molecular target: T1, FLI1 (Homo sapiens, UniProt Q01543 1-452); conditions: protein: recombinant; tags: N-terminal GST; dsDNA, one strand shown
# T1 sequence: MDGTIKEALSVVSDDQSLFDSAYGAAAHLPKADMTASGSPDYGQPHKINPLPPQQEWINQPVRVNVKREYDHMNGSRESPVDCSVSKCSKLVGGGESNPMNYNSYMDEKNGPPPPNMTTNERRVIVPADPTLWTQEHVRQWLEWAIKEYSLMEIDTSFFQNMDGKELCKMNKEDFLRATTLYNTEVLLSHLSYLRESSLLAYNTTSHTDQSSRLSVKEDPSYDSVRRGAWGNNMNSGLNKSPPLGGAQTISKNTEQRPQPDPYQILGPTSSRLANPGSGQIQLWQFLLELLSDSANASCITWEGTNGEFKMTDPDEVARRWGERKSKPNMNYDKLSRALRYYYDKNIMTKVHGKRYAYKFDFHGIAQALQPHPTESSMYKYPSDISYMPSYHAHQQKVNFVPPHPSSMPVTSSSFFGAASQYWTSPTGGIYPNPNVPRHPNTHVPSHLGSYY
# In short: (§1)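 GST fusions of human transcription factors were expressed in yeast and captured with glutathione beads. Once given DNA barcodes and pooled alongside a tag-only sample, they were incubated for 30 min at room temperature with 200 nmole of a random double-stranded 16-mer DNA library in Tris/NaCl/DTT/glycerol buffer, then washed, crosslinked (0.1% formaldehyde), proximity-ligated, PCR-amplified and sequenced on an Illumina NextSeq500. The binding signal of each hexamer is its read frequency for a factor divided by its frequency for the tag-only sample.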
# ELK1 = molecular target: T2, ELK1 (Homo sapiens, UniProt P19419 1-428); conditions: protein: recombinant; tags: N-terminal GST; dsDNA, one strand shown
# T2 sequence: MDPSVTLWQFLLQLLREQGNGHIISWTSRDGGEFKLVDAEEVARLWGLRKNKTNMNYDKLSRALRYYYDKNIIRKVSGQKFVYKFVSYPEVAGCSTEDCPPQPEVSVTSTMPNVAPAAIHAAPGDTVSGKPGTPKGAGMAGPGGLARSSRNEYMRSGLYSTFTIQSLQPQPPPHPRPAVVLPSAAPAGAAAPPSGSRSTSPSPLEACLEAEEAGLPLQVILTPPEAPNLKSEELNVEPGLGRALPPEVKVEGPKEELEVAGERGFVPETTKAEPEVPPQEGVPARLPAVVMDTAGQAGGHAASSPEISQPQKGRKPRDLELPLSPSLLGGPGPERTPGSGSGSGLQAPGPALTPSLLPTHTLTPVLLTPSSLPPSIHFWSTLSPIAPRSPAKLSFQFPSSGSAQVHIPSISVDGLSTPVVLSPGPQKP
# In short: as §1
# GABPA = molecular target: T3, GABPA (Homo sapiens, UniProt Q06546 1-454); conditions: protein: recombinant; tags: N-terminal GST; dsDNA, one strand shown
# T3 sequence: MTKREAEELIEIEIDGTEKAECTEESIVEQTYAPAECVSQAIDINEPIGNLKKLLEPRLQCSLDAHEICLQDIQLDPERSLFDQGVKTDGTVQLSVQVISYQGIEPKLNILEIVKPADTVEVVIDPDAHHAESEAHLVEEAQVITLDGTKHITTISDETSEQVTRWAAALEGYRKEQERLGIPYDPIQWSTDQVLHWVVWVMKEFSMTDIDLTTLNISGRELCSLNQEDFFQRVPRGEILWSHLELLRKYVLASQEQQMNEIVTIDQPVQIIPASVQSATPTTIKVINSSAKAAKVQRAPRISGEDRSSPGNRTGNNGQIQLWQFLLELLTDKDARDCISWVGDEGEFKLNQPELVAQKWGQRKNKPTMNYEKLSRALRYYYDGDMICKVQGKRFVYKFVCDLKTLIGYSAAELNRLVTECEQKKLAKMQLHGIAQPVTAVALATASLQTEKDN
# In short: as §1
# ERG = molecular target: T4, ERG (Homo sapiens, UniProt P11308 1-479); conditions: protein: recombinant; tags: N-terminal GST; dsDNA, one strand shown
# T4 sequence: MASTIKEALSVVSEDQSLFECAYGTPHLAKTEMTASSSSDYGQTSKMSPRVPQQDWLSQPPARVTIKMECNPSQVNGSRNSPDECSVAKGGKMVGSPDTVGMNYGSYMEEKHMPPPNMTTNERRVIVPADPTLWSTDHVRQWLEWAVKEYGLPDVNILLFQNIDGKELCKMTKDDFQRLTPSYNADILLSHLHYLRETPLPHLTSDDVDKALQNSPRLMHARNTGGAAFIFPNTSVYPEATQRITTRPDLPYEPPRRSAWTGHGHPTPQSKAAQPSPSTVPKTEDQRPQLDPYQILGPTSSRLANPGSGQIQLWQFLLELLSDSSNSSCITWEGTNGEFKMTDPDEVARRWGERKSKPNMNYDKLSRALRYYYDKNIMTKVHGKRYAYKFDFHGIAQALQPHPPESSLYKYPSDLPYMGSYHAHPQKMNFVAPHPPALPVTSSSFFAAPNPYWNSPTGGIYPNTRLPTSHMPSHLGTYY
# In short: as §1
# ELF1 = ELF1 (Homo sapiens, UniProt P32519 1-619); conditions: protein: recombinant; tags: N-terminal GST; dsDNA, one strand shown
# Chain of ELF1 (P32519 whole entry): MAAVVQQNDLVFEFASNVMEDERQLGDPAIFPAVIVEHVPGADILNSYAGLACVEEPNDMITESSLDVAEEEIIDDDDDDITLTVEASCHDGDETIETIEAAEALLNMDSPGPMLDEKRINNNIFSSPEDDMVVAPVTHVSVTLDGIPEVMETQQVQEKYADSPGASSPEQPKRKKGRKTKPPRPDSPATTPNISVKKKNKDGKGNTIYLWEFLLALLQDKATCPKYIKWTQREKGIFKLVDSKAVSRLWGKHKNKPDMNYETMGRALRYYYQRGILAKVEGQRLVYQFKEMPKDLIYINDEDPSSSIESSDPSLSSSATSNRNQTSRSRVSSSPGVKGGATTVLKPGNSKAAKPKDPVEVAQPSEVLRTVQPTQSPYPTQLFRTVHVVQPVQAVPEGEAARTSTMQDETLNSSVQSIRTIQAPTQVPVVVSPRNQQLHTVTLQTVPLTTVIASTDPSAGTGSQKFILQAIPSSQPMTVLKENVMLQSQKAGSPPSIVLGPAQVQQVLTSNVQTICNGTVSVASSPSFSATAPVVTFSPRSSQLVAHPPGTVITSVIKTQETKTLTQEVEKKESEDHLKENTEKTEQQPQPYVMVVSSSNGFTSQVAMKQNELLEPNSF
# In short: as §1
# EHF = molecular target: T5, EHF (Homo sapiens, UniProt Q9NZC4 1-300); conditions: protein: recombinant; tags: N-terminal GST; dsDNA, one strand shown
# T5 sequence: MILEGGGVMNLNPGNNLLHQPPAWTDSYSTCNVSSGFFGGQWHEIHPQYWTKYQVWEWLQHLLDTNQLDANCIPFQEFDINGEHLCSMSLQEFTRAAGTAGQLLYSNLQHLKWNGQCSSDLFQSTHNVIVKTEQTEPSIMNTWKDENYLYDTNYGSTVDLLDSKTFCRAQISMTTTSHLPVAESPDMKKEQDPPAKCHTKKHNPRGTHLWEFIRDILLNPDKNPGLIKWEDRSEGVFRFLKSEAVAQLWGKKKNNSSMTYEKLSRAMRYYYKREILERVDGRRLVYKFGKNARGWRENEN
# In short: as §1
# SPI1 = SPI1 (Homo sapiens, UniProt P17947 1-270); conditions: protein: recombinant; tags: N-terminal GST; dsDNA, one strand shown
# In short: as §1
# SPIB = SPIB (Homo sapiens, UniProt Q01892 1-262); conditions: protein: recombinant; tags: N-terminal GST; dsDNA, one strand shown
# Chain of SPIB (Q01892 whole entry): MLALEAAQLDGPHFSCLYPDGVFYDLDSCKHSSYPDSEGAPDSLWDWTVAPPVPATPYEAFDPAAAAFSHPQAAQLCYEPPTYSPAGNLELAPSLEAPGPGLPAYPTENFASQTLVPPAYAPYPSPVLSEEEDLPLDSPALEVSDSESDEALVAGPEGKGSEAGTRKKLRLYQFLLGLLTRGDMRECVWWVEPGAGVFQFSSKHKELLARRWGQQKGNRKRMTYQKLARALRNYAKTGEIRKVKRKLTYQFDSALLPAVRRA
# In short: as §1
# ELK3 = molecular target: T6, ELK3 (Homo sapiens, UniProt P41970 1-407); conditions: protein: recombinant; tags: N-terminal GST; dsDNA, one strand shown
# T6 sequence: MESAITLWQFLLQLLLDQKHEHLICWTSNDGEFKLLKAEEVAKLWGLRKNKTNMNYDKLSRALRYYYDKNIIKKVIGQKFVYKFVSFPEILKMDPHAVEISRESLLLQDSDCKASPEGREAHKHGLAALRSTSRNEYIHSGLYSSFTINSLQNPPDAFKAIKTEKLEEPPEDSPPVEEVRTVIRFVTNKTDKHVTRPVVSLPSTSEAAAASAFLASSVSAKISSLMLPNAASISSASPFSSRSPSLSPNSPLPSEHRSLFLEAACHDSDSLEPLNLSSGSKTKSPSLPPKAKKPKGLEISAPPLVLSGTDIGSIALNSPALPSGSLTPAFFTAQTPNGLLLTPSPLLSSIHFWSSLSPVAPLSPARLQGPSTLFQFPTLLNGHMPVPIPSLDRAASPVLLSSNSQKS
# In short: as §1
# FEV = molecular target: T7, FEV (Homo sapiens, UniProt Q99581 1-238); conditions: protein: recombinant; tags: N-terminal GST; dsDNA, one strand shown
# T7 sequence: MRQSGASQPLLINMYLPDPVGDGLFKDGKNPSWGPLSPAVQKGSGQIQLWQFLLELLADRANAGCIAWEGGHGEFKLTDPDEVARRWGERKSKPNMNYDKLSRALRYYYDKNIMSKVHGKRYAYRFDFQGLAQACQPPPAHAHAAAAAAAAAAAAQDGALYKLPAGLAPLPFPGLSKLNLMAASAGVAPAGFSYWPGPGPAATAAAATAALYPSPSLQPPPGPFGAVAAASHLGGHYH
# In short: as §1
# ETV5 = ETV5 (Homo sapiens, UniProt P41161 1-510); conditions: protein: recombinant; tags: N-terminal GST; dsDNA, one strand shown
# Chain of ETV5 (P41161 whole entry): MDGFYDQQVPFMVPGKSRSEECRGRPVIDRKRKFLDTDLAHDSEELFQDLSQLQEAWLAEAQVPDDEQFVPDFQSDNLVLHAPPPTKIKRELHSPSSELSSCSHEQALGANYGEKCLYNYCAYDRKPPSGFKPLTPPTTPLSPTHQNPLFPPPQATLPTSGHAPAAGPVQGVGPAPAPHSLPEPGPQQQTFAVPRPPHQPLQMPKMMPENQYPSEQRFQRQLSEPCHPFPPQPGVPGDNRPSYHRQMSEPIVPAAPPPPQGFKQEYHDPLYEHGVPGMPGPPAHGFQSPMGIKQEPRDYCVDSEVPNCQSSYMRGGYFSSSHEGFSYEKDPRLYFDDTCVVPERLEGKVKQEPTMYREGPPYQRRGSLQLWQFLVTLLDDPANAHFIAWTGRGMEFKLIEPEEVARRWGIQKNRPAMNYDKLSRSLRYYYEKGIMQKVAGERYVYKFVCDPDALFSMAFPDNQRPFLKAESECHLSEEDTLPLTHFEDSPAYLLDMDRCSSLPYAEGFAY
# In short: as §1
# HSF1 = HSF1 (Homo sapiens, UniProt Q00613 1-529); conditions: protein: recombinant; tags: N-terminal GST; chain copies: 3; dsDNA, one strand shown
# Chain of HSF1 (Q00613 whole entry): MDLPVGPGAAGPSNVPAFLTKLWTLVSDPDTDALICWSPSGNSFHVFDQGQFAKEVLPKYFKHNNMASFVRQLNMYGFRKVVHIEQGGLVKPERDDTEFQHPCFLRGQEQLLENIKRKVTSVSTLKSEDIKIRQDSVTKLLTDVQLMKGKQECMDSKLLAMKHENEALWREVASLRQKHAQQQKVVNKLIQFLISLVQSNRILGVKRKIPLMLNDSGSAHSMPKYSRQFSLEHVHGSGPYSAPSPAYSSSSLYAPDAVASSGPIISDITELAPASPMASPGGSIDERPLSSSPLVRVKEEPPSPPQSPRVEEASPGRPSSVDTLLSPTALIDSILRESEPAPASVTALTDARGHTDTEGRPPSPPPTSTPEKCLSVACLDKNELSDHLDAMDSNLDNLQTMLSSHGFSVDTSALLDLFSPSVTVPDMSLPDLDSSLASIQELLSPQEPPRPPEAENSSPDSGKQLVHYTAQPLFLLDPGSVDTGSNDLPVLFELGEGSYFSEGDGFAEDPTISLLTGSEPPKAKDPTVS
# In short: as §1
# SPIC = molecular target: T8, SPIC (Homo sapiens, UniProt Q8N5J4 1-248); conditions: protein: recombinant; tags: N-terminal GST; dsDNA, one strand shown
# T8 sequence: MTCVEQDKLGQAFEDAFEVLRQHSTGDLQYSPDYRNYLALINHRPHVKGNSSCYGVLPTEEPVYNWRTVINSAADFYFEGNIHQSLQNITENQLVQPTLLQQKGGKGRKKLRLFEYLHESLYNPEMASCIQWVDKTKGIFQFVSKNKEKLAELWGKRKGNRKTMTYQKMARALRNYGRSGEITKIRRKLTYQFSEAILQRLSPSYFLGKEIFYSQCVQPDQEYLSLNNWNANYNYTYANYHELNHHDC
# In short: as §1
# ELF4 = ELF4 (Homo sapiens, UniProt Q99607 1-663); conditions: protein: recombinant; tags: N-terminal GST; dsDNA, one strand shown
# Chain of ELF4 (Q99607 whole entry): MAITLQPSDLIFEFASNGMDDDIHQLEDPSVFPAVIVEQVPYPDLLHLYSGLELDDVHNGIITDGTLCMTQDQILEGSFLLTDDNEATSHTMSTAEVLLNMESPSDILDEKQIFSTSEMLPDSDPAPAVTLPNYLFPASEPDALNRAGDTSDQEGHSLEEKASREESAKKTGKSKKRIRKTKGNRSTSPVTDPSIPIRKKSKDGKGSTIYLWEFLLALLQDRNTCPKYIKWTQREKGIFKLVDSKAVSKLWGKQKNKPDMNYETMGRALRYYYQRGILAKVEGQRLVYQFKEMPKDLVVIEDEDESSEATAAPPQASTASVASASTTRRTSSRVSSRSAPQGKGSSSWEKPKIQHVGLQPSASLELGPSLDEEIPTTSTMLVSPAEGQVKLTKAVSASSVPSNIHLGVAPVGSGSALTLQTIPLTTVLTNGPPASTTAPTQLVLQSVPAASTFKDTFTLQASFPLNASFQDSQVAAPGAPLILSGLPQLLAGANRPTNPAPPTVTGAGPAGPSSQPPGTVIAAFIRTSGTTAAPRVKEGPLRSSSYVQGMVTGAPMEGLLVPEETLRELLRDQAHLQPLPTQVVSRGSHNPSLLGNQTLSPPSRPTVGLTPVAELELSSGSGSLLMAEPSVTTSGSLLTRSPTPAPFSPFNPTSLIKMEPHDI
# In short: as §1
# ELK4 = molecular target: T9, ELK4 (Homo sapiens, UniProt P28324-2 1-405); conditions: protein: recombinant; tags: N-terminal GST; dsDNA, one strand shown
# T9 sequence: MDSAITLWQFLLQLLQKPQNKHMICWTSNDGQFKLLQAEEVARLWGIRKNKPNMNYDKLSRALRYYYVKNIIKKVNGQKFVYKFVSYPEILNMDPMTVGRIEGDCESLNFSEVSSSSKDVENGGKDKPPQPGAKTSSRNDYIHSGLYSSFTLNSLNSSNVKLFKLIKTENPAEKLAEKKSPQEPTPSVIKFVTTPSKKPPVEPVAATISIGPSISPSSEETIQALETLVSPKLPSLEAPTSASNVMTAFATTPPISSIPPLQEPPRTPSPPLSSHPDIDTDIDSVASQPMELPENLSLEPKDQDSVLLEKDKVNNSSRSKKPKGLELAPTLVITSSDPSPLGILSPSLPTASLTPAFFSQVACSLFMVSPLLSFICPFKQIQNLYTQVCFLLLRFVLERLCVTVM
# In short: as §1
# ETV2 = molecular target: T10, ETV2 (Homo sapiens, UniProt O00321 1-342); conditions: protein: recombinant; tags: N-terminal GST; dsDNA, one strand shown
# T10 sequence: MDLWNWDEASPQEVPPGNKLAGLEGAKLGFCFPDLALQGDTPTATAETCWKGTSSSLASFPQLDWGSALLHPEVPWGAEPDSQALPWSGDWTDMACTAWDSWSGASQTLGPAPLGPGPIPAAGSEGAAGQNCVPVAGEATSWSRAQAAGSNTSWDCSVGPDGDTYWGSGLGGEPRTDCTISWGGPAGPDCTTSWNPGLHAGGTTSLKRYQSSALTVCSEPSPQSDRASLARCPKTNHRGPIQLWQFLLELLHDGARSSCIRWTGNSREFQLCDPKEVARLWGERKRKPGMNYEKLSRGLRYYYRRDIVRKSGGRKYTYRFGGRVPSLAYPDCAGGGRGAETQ
# In short: as §1
# ELF3 = molecular target: T11, ELF3 (Homo sapiens, UniProt P78545 1-371); conditions: protein: recombinant; tags: N-terminal GST; dsDNA, one strand shown
# T11 sequence: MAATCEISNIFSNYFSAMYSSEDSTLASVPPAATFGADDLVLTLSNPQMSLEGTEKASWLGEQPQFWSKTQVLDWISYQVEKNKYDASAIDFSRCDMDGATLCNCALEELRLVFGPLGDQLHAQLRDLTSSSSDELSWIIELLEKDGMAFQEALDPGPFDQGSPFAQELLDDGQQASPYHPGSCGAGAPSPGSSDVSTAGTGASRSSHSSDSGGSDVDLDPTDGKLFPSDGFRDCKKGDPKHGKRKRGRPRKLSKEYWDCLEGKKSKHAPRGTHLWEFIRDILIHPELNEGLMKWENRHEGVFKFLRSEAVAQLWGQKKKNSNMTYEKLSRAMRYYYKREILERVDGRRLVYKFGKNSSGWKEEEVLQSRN
# In short: as §1
# CRX = CRX (Homo sapiens, UniProt O43186 1-299); conditions: protein: recombinant; tags: N-terminal GST; dsDNA, one strand shown
# Chain of CRX (O43186 whole entry): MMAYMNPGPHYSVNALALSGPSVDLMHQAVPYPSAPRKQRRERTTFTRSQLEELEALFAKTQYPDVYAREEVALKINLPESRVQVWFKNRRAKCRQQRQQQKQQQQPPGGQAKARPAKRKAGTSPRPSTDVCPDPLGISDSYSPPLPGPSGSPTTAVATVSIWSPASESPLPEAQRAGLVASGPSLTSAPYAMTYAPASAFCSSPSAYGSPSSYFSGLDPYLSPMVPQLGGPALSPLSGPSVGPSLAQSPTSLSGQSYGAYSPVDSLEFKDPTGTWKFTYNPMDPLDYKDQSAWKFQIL
# In short: as §1
# ETV1 = ETV1 (Homo sapiens, UniProt P50549 1-477); conditions: protein: recombinant; tags: N-terminal GST; dsDNA, one strand shown
# Chain of ETV1 (P50549 whole entry): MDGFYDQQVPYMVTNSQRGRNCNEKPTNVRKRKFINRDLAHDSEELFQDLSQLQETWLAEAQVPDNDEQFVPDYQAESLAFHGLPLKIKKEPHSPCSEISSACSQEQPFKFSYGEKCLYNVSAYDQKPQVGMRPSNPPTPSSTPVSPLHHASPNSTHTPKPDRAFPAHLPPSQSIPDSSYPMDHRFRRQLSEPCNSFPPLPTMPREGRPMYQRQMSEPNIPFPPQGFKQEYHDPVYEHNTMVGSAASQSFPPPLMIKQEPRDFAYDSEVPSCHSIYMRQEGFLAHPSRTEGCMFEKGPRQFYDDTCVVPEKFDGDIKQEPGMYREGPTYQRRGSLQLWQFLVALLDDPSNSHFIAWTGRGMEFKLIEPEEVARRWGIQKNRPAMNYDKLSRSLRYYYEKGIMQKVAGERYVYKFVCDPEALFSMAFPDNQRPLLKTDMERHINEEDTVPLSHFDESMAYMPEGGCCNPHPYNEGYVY
# In short: as §1
sequence,measurement,setting,value
CGACTA,binding signal,FLI1,"1.24 fold enrichment (6-mer frequency, TF over GST control)"
same,binding signal,ELK1,"1.31 fold enrichment (6-mer frequency, TF over GST control)"
same,binding signal,GABPA,"1.5 fold enrichment (6-mer frequency, TF over GST control)"
same,binding signal,ERG,"1.28 fold enrichment (6-mer frequency, TF over GST control)"
same,binding signal,ELF1,"1.31 fold enrichment (6-mer frequency, TF over GST control)"
same,binding signal,EHF,"1.31 fold enrichment (6-mer frequency, TF over GST control)"
same,binding signal,SPI1,"1.29 fold enrichment (6-mer frequency, TF over GST control)"
same,binding signal,SPIB,"1.32 fold enrichment (6-mer frequency, TF over GST control)"
same,binding signal,ELK3,"1.3 fold enrichment (6-mer frequency, TF over GST control)"
same,binding signal,FEV,"1.31 fold enrichment (6-mer frequency, TF over GST control)"
same,binding signal,ETV5,"1.25 fold enrichment (6-mer frequency, TF over GST control)"
same,binding signal,HSF1,"1.52 fold enrichment (6-mer frequency, TF over GST control)"
same,binding signal,SPIC,"1.47 fold enrichment (6-mer frequency, TF over GST control)"
same,binding signal,ELF4,"1.48 fold enrichment (6-mer frequency, TF over GST control)"
same,binding signal,ELK4,"1.58 fold enrichment (6-mer frequency, TF over GST control)"
same,binding signal,ETV2,"1.49 fold enrichment (6-mer frequency, TF over GST control)"
same,binding signal,ELF3,"1.41 fold enrichment (6-mer frequency, TF over GST control)"
same,binding signal,CRX,"1.52 fold enrichment (6-mer frequency, TF over GST control)"
same,binding signal,ETV1,"1.4 fold enrichment (6-mer frequency, TF over GST control)"

# Reference: paper PMC7862700, “An all-to-all approach to the identification of sequence-specific readers for epigenetic DNA modifications on cytosine”
